# A selection: hits, their analogues and other compounds. The true share with any hit is near 5.7%.
# hgDAF12 agonist = activates the H. glycines DAF-12 receptor ligand-binding domain; actives 1.8% (n = 370,000); activation, % at 6.8 µM; AID 687014; HEK293 GAL4-hgDAF12 UAS-luciferase reporter, agonist luminescence; normalized to butyrate control;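 active = activation above a cutoff set at the mean of all screened compounds plus 3 SD, cut at about 10% in these data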;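 also: 0% = DMSO wells and 100% = sodium butyrate wells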
# DAX1 inh-1 = blocks DAX1 repression of SF-1 activated StAR promoter | HEK293T StAR-luciferase reporter, SF-1/DAX-1 repression relief | inhibition, % at 6.8 µM | actives 1.1% (n = 370,000);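 active = inhibition above the mean over all tested compounds plus 3 SD, cut at about 3.6% in these data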;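 also: 0% = DAX-1 cells with DMSO and 100% = cells lacking DAX-1 with DMSO; higher inhibition means more luminescence from relief of DAX-1 repression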
# ssDAF12 agonist = activates DAF-12 receptor from parasite S. stercoralis; HEK293 ssDAF-12/GRIP1 lit1-tk-luc reporter, luminescence; % of 3 µM dafachronic acid response; activation, % at 6.8 µM; actives 1% (n = 370,000);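 active = activation above the mean over all tested compounds plus 3 SD, cut at about 0.9% in these data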;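 also: 0% = DMSO-only wells and 100% = 3 µM delta7-dafachronic acid wells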
# DAX1 inh-2 = NR0B1 (DAX1) inhibition. P51843. HEK293 Gal4-DAX1 luciferase reporter, luminescence. inhibition, % at 6.75 µM. actives 0.99% (n = 340,000). AID 504766;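 active = inhibition above the mean over all tested compounds plus 3 SD, cut at about 4.2% in these data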;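 also: 0% = DAX1-transfected cells with DMSO and 100% = empty-vector control cells with DMSO; inhibition shows as a rise in luminescence from relieved DAX1 repression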
# Target sequence (P51843 207-470 limits assumed): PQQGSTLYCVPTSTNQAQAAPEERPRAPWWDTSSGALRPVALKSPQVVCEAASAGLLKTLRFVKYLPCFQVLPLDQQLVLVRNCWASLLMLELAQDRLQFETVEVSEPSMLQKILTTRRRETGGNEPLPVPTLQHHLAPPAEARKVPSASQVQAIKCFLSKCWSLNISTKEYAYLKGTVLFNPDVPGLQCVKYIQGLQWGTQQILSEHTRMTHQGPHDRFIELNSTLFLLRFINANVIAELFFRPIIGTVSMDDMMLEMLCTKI
# AHR act = activates the human aryl hydrocarbon receptor | P35869 | AHR-responsive luciferase reporter cells, luminescence | activation, % at 5 µM | actives 2.5% (n = 320,000); in the data active = activation above about 47%;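 also: 0% = vehicle wells and 100% = reference agonist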
# hcDAF12 agonist = activators of H. contortus DAF-12 nuclear receptor; actives 1.4% (n = 370,000); HEK293 hcDAF-12 lit1-tk-luc reporter, luminescence; 0% DMSO, 100% Δ7-dafachronic acid; AID 652067; activation, % at 6.8 µM;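 active = activation above the mean of all tested compounds plus 3 SD, cut at about 5.5% in these data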;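 also: 100% = response to 3 µM Δ7-dafachronic acid high control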
# DAX1 inh confirm = confirmation of human DAX1 (NR0B1) inhibitors; actives 87% (n = 2,400); AID 652134; shares compounds with DAX1 inh-1; inhibition, % at 6.8 µM; HEK293T StAR-promoter luciferase reporter, SF-1/DAX-1 repression;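 active = inhibition above the average of every tested compound plus 3 SD, cut at about 3.8% in these data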;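 also: 0% = DAX-1 cells with DMSO and 100% = no DAX-1 control cells with DMSO; active compounds raise luminescence by relieving repression of the StAR reporter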
# SF1 mutant ctr = counter-screen for DAX1 inhibitors: nonselective inhibitors with SF-1 AF2 mutant; shares compounds with DAX1 inh-1; HEK293 StAR-luciferase, luminescence; inhibition, % at 6.8 µM; actives 78% (n = 2,400); AID 652136;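 active = inhibition above the mean of all tested compounds plus 3 SD, cut at about 3% in these data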;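 also: 0% = DAX-1 transfected cells with DMSO and 100% = cells without DAX-1 with DMSO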
# LXRb hcDAF ctr = LXR-beta agonism as hcDAF-12 counter-screen; shares compounds with hcDAF12 agonist; activation, % at 6.8 µM; AID 743027; 3,400 tested, under 10 active; HEK293 Gal4-LXR tk-luc reporter, luminescence, 24 h; normalized: DMSO 0%, positive control 100%;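 active = mean percent activation of the reporter above a cutoff set as the average over tested compounds plus their standard deviation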
# Target sequence (P55055 whole entry, looked up, the tested form may be a part): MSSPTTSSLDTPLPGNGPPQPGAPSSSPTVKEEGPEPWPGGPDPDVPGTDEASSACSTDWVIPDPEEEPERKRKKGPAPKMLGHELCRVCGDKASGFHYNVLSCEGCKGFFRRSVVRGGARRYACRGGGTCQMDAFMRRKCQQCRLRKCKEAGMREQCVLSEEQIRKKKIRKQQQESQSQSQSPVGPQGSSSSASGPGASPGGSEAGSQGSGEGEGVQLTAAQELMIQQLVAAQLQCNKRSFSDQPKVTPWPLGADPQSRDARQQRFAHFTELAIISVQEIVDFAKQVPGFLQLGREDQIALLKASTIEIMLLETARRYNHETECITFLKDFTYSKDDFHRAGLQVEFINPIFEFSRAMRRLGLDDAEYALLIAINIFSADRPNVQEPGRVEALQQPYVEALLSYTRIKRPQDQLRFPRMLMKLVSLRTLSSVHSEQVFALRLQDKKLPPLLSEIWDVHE
# hcDAF12 ag = confirmation of H. contortus DAF-12 agonists | shares compounds with hcDAF12 agonist | HEK293 hcDAF-12 lit1-tk-luc reporter, luminescence; % of Δ7-dafachronic acid response | activation, % at 6.8 µM | actives 61% (n = 3,400);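 active = mean activation across triplicate tests above the threshold derived from the earlier primary screen, cut at about 5.5% in these data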;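 also: 0% = DMSO only wells and 100% = 3 µM Δ7-dafachronic acid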
# hgDAF12 ag = confirmation of H. glycines DAF-12 agonists | shares compounds with hgDAF12 agonist | HEK293 GAL4-hgDAF12 luciferase reporter, agonist mode; percent of butyrate response | activation, % at 6.8 µM | actives 80% (n = 3,300) | AID 743050;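 active = mean activation over triplicate wells above the hit cutoff derived from the earlier primary screen, cut at about 11% in these data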;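 also: 0% = DMSO low control and 100% = 2 mM sodium butyrate high control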
# LXRb DAF12 ctr = LXR-beta agonism as DAF-12 counter-screen. shares compounds with hgDAF12 agonist. HEK293 Gal4-LXR luciferase reporter, 24 h. activation, % at 6.8 µM. 3,300 tested, under 10 active. AID 743051;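 active = mean activation of the triplicate above a set limit carried over from the primary screen, none filed active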
# The depositor's hits bear a star; / = no result given.
SMILES,hgDAF12 agonist,DAX1 inh-1,ssDAF12 agonist,DAX1 inh-2,AHR act,hcDAF12 agonist,DAX1 inh confirm,SF1 mutant ctr,LXRb hcDAF ctr,hcDAF12 ag,hgDAF12 ag,LXRb DAF12 ctr
CC(C)c1ccc(NC(=O)c2ccccc2NC(=O)C2CC=CCC2C(=O)O)cc1 (stereo not given),15.0*,8.3*,-0.4,5.5*,/,2.9,2.8,3.6*,/,/,7.0,0.2
C[C@H](NC(=O)Nc1ccc2c(c1)OCCO2)C(=O)O,-1.1,-0.7,-1.6,1.5,0.4,0.7,/,/,/,/,/,/
CCc1ccc(C2=CSC3=NCCN23)cc1,0.7,0.0,-1.1,1.2,2.1,-2.4,/,/,/,/,/,/
CCOC(=O)c1cnc(SCc2ccccc2)nc1N,16.1*,5.4*,-0.6,2.6,-2.2,3.8,10.4*,6.6*,/,/,16.0*,0.9
Cc1ccc(N/C=C/C(=O)c2cccs2)cc1C,30.0*,6.7*,2.6*,/,23.1,20.8*,18.3*,6.0*,2.0,25.3*,18.0*,1.3
O=C(CSc1nc2ccccc2[nH]1)Nc1ccc(F)cc1,0.5,-0.6,-0.7,1.4,-1.5,-2.0,/,/,/,/,/,/
Cc1cccc(-c2cccc3c4c([nH]c23)[C@@H]2C[C@H](N(C)C(=O)C3CCCCC3)[C@H]([C@H](C)O)CN2CC4)c1,-2.6,0.2,-1.4,/,/,1.6,/,/,/,/,/,/
Cc1nc(-c2ccccc2)sc1-c1ccn[nH]1,14.0*,9.2*,0.2,3.1,12.3,8.8*,16.4*,10.4*,1.4,5.5,17.4*,1.0
Cn1nnc2cc(NC(=O)Nc3ccccc3F)ccc21,15.5*,7.4*,0.1,1.6,/,3.8,9.8*,4.4*,/,/,14.1*,0.8
ClCc1csc(N/N=C/c2cccs2)n1,/,/,/,/,13.5,/,/,/,/,/,/,/
CCCn1cnc2cc(NC(=O)c3ccco3)ccc21,14.6*,5.5*,1.2*,0.2,60.4*,6.6*,3.4,3.8*,0.3,3.1,10.1,0.3
COC(=O)[C@H](CC(C)C)NC(=O)Nc1ccccc1F,-0.3,-0.2,-1.6,0.5,-0.5,-1.4,/,/,/,/,/,/
CC(=O)c1ccc(NC(=O)C(C)Sc2nnc(C3CC3)n2C2CC2)cc1 (stereo not given),0.2,-0.7,-1.2,0.2,-1.4,-1.8,/,/,/,/,/,/
CN(CC(=O)Nc1ccc(OC(F)(F)F)cc1)C(=O)Cc1cccs1,0.3,0.0,-1.2,-0.5,7.2,-0.5,/,/,/,/,/,/
Cc1cccn2cc(-c3ccc(Cl)cc3)nc12,16.2*,9.3*,2.6*,1.5,71.1*,18.2*,11.4*,4.0*,1.4,18.4*,18.4*,0.9
Cc1nc(-c2ccccc2)sc1-c1ccnn1C,15.9*,6.2*,0.7,3.8,1.0,8.8*,15.0*,7.9*,1.0,5.8*,18.1*,0.8
N#Cc1ccccc1NC(=S)NC(=O)c1cccnc1,0.2,0.0,-0.7,1.1,9.4,4.0,/,/,/,/,/,/
Cc1ccccc1NC(=O)NC(N)=O,2.6,-0.4,-1.1,0.6,5.1,1.8,/,/,/,/,/,/
NC(=O)c1ccc(OCc2ccccc2)nc1,15.0*,5.0*,0.1,3.0,/,3.7,5.8*,3.3*,/,/,11.4*,0.4
C[C@@H]1CCC[C@@]2(O[C@@H](CCO)C[C@@H](O)[C@@H]2O)O1,-1.5,0.1,-0.9,1.1,3.0,-1.6,/,/,/,/,/,/
COc1ccc(CC(=O)OCC(=O)NC2CCCCC2)cc1OC,0.9,0.0,-0.1,0.6,-0.9,1.8,/,/,/,/,/,/
COc1ccc(-c2cc3cc(-c4cc(OC)c(OC)c(OC)c4)ccc3o2)cc1,1.5,-0.3,-0.3,0.0,-2.0,0.8,/,/,/,/,/,/
O=[N+]([O-])c1cc(Cl)ccc1-c1nc(-c2ccccc2)no1,24.8*,4.7*,4.0*,4.5*,43.8,11.1*,14.5*,7.7*,1.6,9.9*,18.5*,1.0
Nc1ccc(S(=O)(=O)N2CCC(Cc3ccccc3)CC2)cc1,-1.7,0.8,-1.4,0.0,3.4,2.6,/,/,/,/,/,/
O=C(Nc1ccc(SC(F)F)cc1)C1=COCCO1,15.1*,4.9*,0.7,1.2,-2.4,4.0,13.3*,6.8*,/,/,14.3*,0.8
SMILES,hgDAF12 agonist,DAX1 inh-1,ssDAF12 agonist,DAX1 inh-2,AHR act,hcDAF12 agonist,DAX1 inh confirm,SF1 mutant ctr,LXRb hcDAF ctr,hcDAF12 ag,hgDAF12 ag,LXRb DAF12 ctr
CCOC(=O)c1sc(=NC(=O)c2ccccc2)n(C)c1C,13.3*,4.6*,2.2*,2.9,17.4,15.7*,14.9*,9.6*,1.3,14.1*,18.0*,0.9
CC(=O)Nc1cccc2c1Cc1ccccc1-2,/,/,/,0.6,-0.6,/,/,/,/,/,/,/
Cc1ccc(NC(=O)CSCC(=O)Nc2ccccc2N2CCCC2)cc1,3.5,0.4,-0.4,1.8,19.6,0.7,/,/,/,/,/,/
Cc1ccc2cc3c(N)c(C(=O)N4CCOCC4)sc3nc2c1,15.9*,5.6*,1.0*,5.1*,39.0,6.2*,12.5*,5.9*,/,/,0.6,0.0
CN(CC(=O)Nc1ccccc1Br)C(=O)c1cc2c(s1)CCCCC2,14.2*,6.4*,0.0,4.2*,4.4,2.0,7.5*,4.9*,/,/,11.3*,0.5
COc1ccc(/C=C2\CCC(C3CCCC3)C2=O)c(OC)c1 (stereo not given),0.3,0.3,-1.1,-0.5,14.1,-1.2,/,/,/,/,/,/
O=C(CCCc1ccccn1)c1ccccc1,18.1*,5.6*,0.4,0.5,/,7.7*,10.8*,5.8*,0.9,2.6,11.1*,0.6
CCC(=O)Nc1cccc(-c2ccc(N3CCCCC3)nn2)c1,13.6*,14.6*,0.5,-0.5,-9.3,5.9*,10.1*,4.7*,/,/,15.4*,0.7
O=C(c1ccc(Cl)c(S(=O)(=O)N2CCOCC2)c1)N1CCCCCC1,-0.4,0.1,-0.9,-2.7,2.2,-0.7,/,/,/,/,/,/
COc1cccc(-c2nc3ccccc3s2)c1O,24.9*,7.0*,3.5*,-0.3,16.4,16.4*,17.9*,8.4*,1.9,14.8*,21.2*,1.1

# Screening data deposited in PubChem by The Scripps Research Institute Molecular Screening Center.
